From the supplement of paper PMC12067093, “Discovery and optimisation of a covalent ligand for TRIM25 and its application to targeted protein ubiquitination” (Chemical Science, 2025)
About 21,000 targets were measured; listed, in parts, are those with the largest changes and a random draw of the rest.

Compound: Cc1cc(ccc1-c1ccccc1)C(=O)N1CCCN(CC1)C(=O)CCl [compound 10]
Experiment: probe-labelled cysteine peptide fold change vs DMSO (competition) (log2 fold change); higher = less target engagement (more negative = stronger competition)
Conditions: THP-1, incubation time: 4 h
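Also: competitive profiling in live THP-1 cells: cysteine peptides tagged with an iodoacetamide desthiobiotin (IA-DTB) probe, intensity after compound treatment relative to DMSO-treated cells.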

Target	probe-labelled cysteine peptide fold change (10 µM)	probe-labelled cysteine peptide fold change (50 µM)
RAD50_Q92878_133_CAEIDREMISSLGVSK (UniProt Q92878)	-0.195	-0.429
RASSF5_Q8WWW0_225_NCLGMK (UniProt Q8WWW0)	-0.275	-0.844
RANBP9_Q96S59_707_QPPLALAMGQATQCLGLMAR (UniProt Q96S59)	0.193	0.216
PTPN12_Q05209_164_ISCEDEQAR (UniProt Q05209)	0.159	0.15
PRKDC_P78527_1364_DLCNTHLMR (UniProt P78527)	-0.0526	-0.0393
RANBP2_P49792_1243_ICANHYISPDMK (UniProt P49792)	0.0568	0.0875
RECQL4_O94761_814_DGQPAHCHLFLQPQGEDLR (UniProt O94761)	-0.0251	-0.0847
PRPF19_Q9UMS4_5+16_SLICSISNEVPEHPCVSPVSNHVYER (UniProt Q9UMS4)	0.0585	0.103
RARS2_Q5T160_479_LHSLEETFGCGYLNDFNTACLQEPQSVSILQHLLR (UniProt Q5T160)	-0.037	0.0628
RABGAP1L_Q5R372_665_NNFEDLHCK (UniProt Q5R372)	0.206	0.197
RACGAP1_Q9H0H5_419_VDDIHAICSLLK (UniProt Q9H0H5)	0.00786	0.00467
RNF126_Q9BV68_13+16_YFCHCCSVEIVPR (UniProt Q9BV68)	-0.268	-1.16
RHOG_P84095_18_TCLLICYTTNAFPK (UniProt P84095)	-0.108	0.0979
PSMD11_O00231_257_YMLLCK (UniProt O00231)	0.248	0.241
PXN_P49023_523_ECFTPFVNGSFFEHDGQPYCEVHYHER (UniProt P49023)	0.032	0.12
RBM4B_Q9BQ04_107_FEEYGPVIECDIVK<|>RBM4_Q9BWF3_107_FEEYGPVIECDIVK (UniProt Q9BWF3+Q9BQ04)	0.566	0.744
RGPD3_A6NKT7_537_SWWDAVCTLIHR<|>RGPD8_O14715_537_SWWDAVCTLIHR<|>RGPD1_P0DJD0_528_SWWDAVCTLIHR<|>RGPD2_P0DJD1_536_SWWDAVCTLIHR<|>RANBP2_P49792_536_SWWDAVCTLIHR<|>RGPD4_Q7Z3J3_537_SWWDAVCTLIHR<|>RGPD6_Q99666_537_SWWDAVCTLIHR (UniProt Q7Z3J3+P49792+P0DJD1+Q99666+P0DJD0+O14715+A6NKT7)	-0.451	-0.14
PRKDC_P78527_1742_FNNYVDCMK (UniProt P78527)	0.239	-0.0715
RFXANK_O14593_205_CVEALLAR (UniProt O14593)	0.0175	-0.265
RHOT2_Q8IXI1_185_QLRPACAQALTR (UniProt Q8IXI1)	-0.151	0.0492
PRMT9_Q6P2P2_290_GESANCEK (UniProt Q6P2P2)	-0.112	-0.0837
RB1CC1_Q8TDY2_603_VPLLCDFEPLHQHVLALHNLVK (UniProt Q8TDY2)	-0.156	-1.09
RABEPK_Q7Z6M1_36_VGHSCSYLPPVGNAK (UniProt Q7Z6M1)	-0.218	-0.0672
RDH13_Q8NBN7_30_DYVTGGACPSK (UniProt Q8NBN7)	-0.162	-0.083
RMND5A_Q9H871_328+336_CWYHSIFACPILR (UniProt Q9H871)	-0.0698	-0.177
PTPMT1_Q8WUK0_127+132_YQSLGQCVYVHCK (UniProt Q8WUK0)	0.0587	-0.0194

Target	probe-labelled cysteine peptide fold change (10 µM)	probe-labelled cysteine peptide fold change (50 µM)
REPIN1_Q9BWE0_433+436_VHSGERPFACEECGR (UniProt Q9BWE0)	-0.108	-0.289
RFC3_P40938_32_NLVQCGDFPHLLVYGPSGAGK (UniProt P40938)	-0.122	0.124
PRKDC_P78527_1335_CTVVVR (UniProt P78527)	0.00715	0.101
PRR14L_Q5THK1_1483_DTESCTSPCLLGAPR (UniProt Q5THK1)	-0.528	-1.12
RARS_P54136_34_NCGCLGASPNLEQLQEENLK (UniProt P54136)	-0.247	-1.27
PSMB3_P49720_19_NCVAIAADRR (UniProt P49720)	0.0313	0.234
PSME1_Q06323_101_KKGEDEDKGPPCGPVNCNEK (UniProt Q06323)	-0.428	-1.54
PTPN1_P18031_344_EETQEDKDCPIKEEK (UniProt P18031)	-0.593	-1.57
RAD54L2_Q9Y4B4_618_AFCVCCK (UniProt Q9Y4B4)	-0.173	-0.639
RNASEH1_O60930_191_AEIHAACK (UniProt O60930)	-0.0799	-0.155
RHOC_P08134_20_TCLLIVFSK<|>RHOA_P61586_20_TCLLIVFSK<|>RHOB_P62745_20_TCLLIVFSK (UniProt P62745+P61586+P08134)	-0.323	-0.507
RCSD1_Q6JBY9_181_RSQSDCGELGDFR (UniProt Q6JBY9)	-0.852	-1.19
RNF123_Q5XPI4_1277_ACINQHLMNNK (UniProt Q5XPI4)	-0.0494	-0.231
PSMC6_P62333_228_DHQPCIIFMDEIDAIGGR (UniProt P62333)	-0.0612	0.106
RGPD3_A6NKT7_141_LKEQLLDCEGEDGWNK<|>RGPD8_O14715_141_LKEQLLDCEGEDGWNK<|>RANBP2_P49792_141_LKEQLLDCEGEDGWNK<|>RGPD4_Q7Z3J3_141_LKEQLLDCEGEDGWNK (UniProt Q7Z3J3+P49792+O14715+A6NKT7)	-0.113	-0.334
RAB10_P61026_124_CDMDDK (UniProt P61026)	-0.104	0.0844
QDPR_P09417_161_GAVHQLCQSLAGK (UniProt P09417)	0.0328	0.165
PREX1_Q8TCU6_836_LSLCEDSPMVTLTVDNVHLEHGVVYEYVSTAGVR (UniProt Q8TCU6)	-0.0714	0.185
RHOC_P08134_16_KLVIVGDGACGK<|>RHOA_P61586_16_KLVIVGDGACGK (UniProt P61586+P08134)	-0.0365	-0.193
RNF114_Q9Y508_64_KPVCGVCR (UniProt Q9Y508)	0.0642	-0.0371
PSMC1_P62191_58_LPLVTPHTQCR (UniProt P62191)	-0.0192	0.104
PRKCI_P41743_137_LYCANGHTFQAK (UniProt P41743)	-0.00179	0.0748
RGMB_Q6NW40_226_ITIIFKAHHECTDQK (UniProt Q6NW40)	-0.0752	-1.11
PRKCSH_P14314_39_GVSLTNHHFYDESKPFTCLDGSATIPFDQVNDDYCDCK (UniProt P14314)	-0.151	-1.07
PRKCD_Q05655_127_VLMSVQYFLEDVDCK (UniProt Q05655)	-0.226	-0.31
PRKDC_P78527_373_GYGLFAGPCK (UniProt P78527)	-0.037	0.131

Target	probe-labelled cysteine peptide fold change (10 µM)	probe-labelled cysteine peptide fold change (50 µM)
RAI14_Q9P0K7_139_TALHYAAAQGCLQAVQILCEHK (UniProt Q9P0K7)	0.0635	-0.0217
RIF1_Q5UIP0_2450_LSCMANSVIK (UniProt Q5UIP0)	-0.0942	-0.14
RNF113A_O15541_202_WDYQPDICK<|>RNF113B_Q8IZP6_196_WDYQPDICK (UniProt Q8IZP6+O15541)	-0.0623	-0.145
PRKDC_P78527_2342_KNILEESLCELVAK (UniProt P78527)	-0.182	-0.0562
PRPF6_O94906_837_KCEHDPHVLLAVAK (UniProt O94906)	-0.315	0.18
PRKDC_P78527_2093_DPTVHDDVLELEMDELNRHECMAPLTALVK (UniProt P78527)	-0.156	-0.199
PRKDC_P78527_1507_QCLPSLDLSCK (UniProt P78527)	0.0976	-1.07
QRSL1_Q9H0R6_278_LCIGIPK (UniProt Q9H0R6)	0.155	0.0481
PRMT5_O14744_622_KVWYEWAVTAPVCSAIHNPTGR (UniProt O14744)	-0.0156	0.0576
PRR14L_Q5THK1_1503_AQDPSSAGCDQIHGAFAK (UniProt Q5THK1)	-0.388	-1.59
PRMT1_Q99873_103_DKVVLDVGSGTGILCMFAAK (UniProt Q99873)	-0.168	-0.709
RAB33A_Q14088_135_MWIQECNGHAVPPLVPK (UniProt Q14088)	0.0206	0.0086
RANBP2_P49792_2982_VCANHVITK (UniProt P49792)	0.0357	0.111
QARS_P47897_665_GPSGCVESLEVTCR (UniProt P47897)	-0.11	0.446
PUS7_Q96PZ0_319_CLMNFK (UniProt Q96PZ0)	-0.0229	-0.239
RABGEF1_Q9UJ41_359_DLSIEEQSECAQDFYHNVAER (UniProt Q9UJ41)	-0.389	-0.123
PRPS1_P60891_41_KFSNQETCVEIGESVR (UniProt P60891)	0.0818	0.329
PRXL2A_Q9BRX8_88_RPGCFLCR (UniProt Q9BRX8)	-2.04	-2.18
REEP5_Q00765_18_NCMTDLLAK (UniProt Q00765)	-0.872	-1.97
PXN_P49023_505_ECFTPFVNGSFFEHDGQPYCEVHYHER (UniProt P49023)	0.192	0.386
RET_P07949_987_LMLQCWK (UniProt P07949)	0.0807	0.122
RGS10_O43665_66_EFSEENVLFWLACEDFK (UniProt O43665)	0.332	0.101
PTPRC_P08575_610_SCNLDEQQELVERDDEK (UniProt P08575)	-0.427	-1.12
RFC3_P40938_32_NLVQCGDFPHLLVYGPSGAGKK (UniProt P40938)	-0.11	-0.186
PUM1_Q14671_980_CIECVQPQSLQFIIDAFK (UniProt Q14671)	0.213	-0.0133
